Values joined by “and” are separate entries in the source; they are usually repeats but may differ in a detail not shown here. Equal entries are not always repeated. About 2,000 (36%) of roughly 5,500 compounds were called active. Another 18% or so got no clear call; they are omitted. No stated cut-off is given here; in the data, active means normalized growth mostly below about 0.91 (no sharp cut-off); inconclusive means no clear call, values can overlap the other calls; inactive means mostly above about 0.92. This is one part of the list.
Test: chemical genetic growth profiling, strain panel (AID 1159580);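 further: tested at 20 µM; growth read once vehicle control cultures reached saturation at 30 °C; 1 = growth at the plate median or of vehicle wells; lower values mean less growth of the strain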
Conditions: S. cerevisiae deletion strains, growth OD

Measured: normalized growth

COP(N)(=O)SC (configuration not stated)
inactive: locus YAL013W, strain DEP1, hits give low values 1 | locus YAL021C, strain ccr4, hits give low values 0.981 | locus YAL026C, strain drs2, hits give low values 1.01 | locus YAL030W, strain snc1, hits give low values 1 | locus YBL061C, strain skt5, hits give low values 1.01 | locus YBR009C, strain hhf1, hits give low values 1.02 | locus YBR021W, strain FUR4, hits give low values 1.01 | locus YBR023C, strain chs3, hits give low values 1.01 | locus YBR171W, strain sec66, hits give low values 1 | locus YBR229C, strain ROT2, hits give low values 0.978 | locus YBR231C, strain swc5, hits give low values 1.01 | locus YBR279W, strain paf1, hits give low values 1.01 | locus YCL011C, strain gbp2, hits give low values 1 | locus YCL016C, strain dcc1, hits give low values 1 | locus YCL029C, strain bik1, hits give low values 1.01 | locus YCL061C, strain MRC1, hits give low values 0.997 | locus YCL069W, strain vba3, hits give low values 1 | locus YCR088W, strain abp1, hits give low values 1 | locus YDL005C, strain med2, hits give low values 1 | locus YDL035C, strain GPR1, hits give low values 1.01 | locus YDL040C, strain nat1, hits give low values 1.01 | locus YDL074C, strain BRE1, hits give low values 0.993 | locus YDL101C, strain DUN1, hits give low values 0.978 | locus YDL134C, strain PPH21, hits give low values 1.01 | locus YDL185W, strain tfp1, hits give low values 1.01 | locus YDL192W, strain arf1, hits give low values 1.01 | locus YDR001C, strain nth1, hits give low values 0.994 | locus YDR069C, strain doa4, hits give low values 1.01 | locus YDR101C, strain arx1, hits give low values 1 | locus YDR137W, strain rgp1, hits give low values 1.01 | locus YDR150W, strain NUM1, hits give low values 0.987 | locus YDR159W, strain sac3, hits give low values 1.02 | locus YDR162C, strain NBP2, hits give low values 0.993 | locus YDR195W, strain ref2 0.999 | locus YDR297W, strain sur2, hits give low values 1 | locus YDR318W, strain mcm21, hits give low values 1.01 | locus YDR334W, strain swr1, hits give low values 1 | locus YDR335W, strain msn5, hits give low values 0.998 | locus YDR388W, hits give low values 1.01 | locus YDR392W, strain spt3, hits give low values 1.01 | locus YDR502C, strain sam2, hits give low values 1.01 | locus YEL003W, strain gim4, hits give low values 1 | locus YEL037C, strain rad23, hits give low values 0.998 | locus YEL061C, strain CIN8 (second series), hits give low values 1.01 | locus YEL061C, strain CIN8, hits give low values 1 | locus YER015W, strain faa2, hits give low values 1.01 | locus YER016W, strain bim1, hits give low values 1.01 | locus YER110C, hits give low values 1.01 | locus YER111C, strain swi4, hits give low values 1.01 | locus YER155C, strain BEM2 (second series), hits give low values 1.02 | locus YER155C, strain BEM2, hits give low values 0.98 | locus YER167W, strain BCK2, hits give low values 1 | locus YFR010W, strain ubp6, hits give low values 0.994 | locus YGL078C, strain dbp3, hits give low values 1.01 | locus YGL086W, strain mad1, hits give low values 1.01 | locus YGL167C, strain pmr1, hits give low values 1.01 | locus YGL173C, strain kem1, hits give low values 1.02 | locus YGL227W, strain vid30, hits give low values 1.01 | locus YGL240W, strain doc1, hits give low values 1.02 | locus YGL248W, strain PDE1, hits give low values 1.01 | locus YGL253W, strain hxk2, hits give low values 0.997 | locus YGR078C, strain PAC10, hits give low values 0.997 | locus YGR135W, strain pre9, hits give low values 0.999 | locus YGR229C, strain SMI1, hits give low values 1 | locus YGR252W, strain gcn5, hits give low values 1.02 | locus YHR013C, strain ard1, hits give low values 0.994 | locus YHR027C, strain rpn1, hits give low values 1 | locus YHR030C, strain SLT2, hits give low values 0.986 and 1.05 | locus YHR079C, strain IRE1 (second series), hits give low values 1.02 | locus YHR079C, strain IRE1, hits give low values 1.07 | locus YHR094C, strain hxt1, hits give low values 1.01 | locus YHR129C, strain ARP1, hits give low values 0.998 | locus YHR142W, strain chs7, hits give low values 0.982 | locus YHR200W, strain rpn10, hits give low values 1.01 | locus YIL066C, strain RNR3, hits give low values 1.03 | locus YIL073C, strain SPO22, hits give low values 1.06 | locus YIL125W, strain kgd1, hits give low values 1 | locus YIR030C, strain dcg1, hits give low values 1.01 | locus YJL092W, strain hpr5, hits give low values 0.998 | locus YJL095W, strain BCK1 (second series), hits give low values 1.01 | locus YJL095W, strain BCK1, hits give low values 0.99 and 1.03 | locus YJL115W, strain asf1, hits give low values 1 | locus YJL129C, strain trk1, hits give low values 0.993 | locus YJL134W, strain LCB3, hits give low values 1 | locus YJL154C, strain vps35, hits give low values 0.998 | locus YJL164C, strain tpk1, hits give low values 1 | locus YJL166W, strain qcr8, hits give low values 1.01 | locus YJL168C, strain set2, hits give low values 1.01 | locus YJL187C, strain SWE1 (second series), hits give low values 1.01 | locus YJL187C, strain SWE1, hits give low values 1.01 | locus YJR043C, strain POL32, hits give low values 1.02 | locus YJR066W, strain TOR1, hits give low values 0.985

— PubChem BioAssay AID1159580 (chemical genetic matrix, 2015)
